Experimental data as given in PubChem BioAssay (NCI).
About 79,000 compounds went through this panel and 15% of them were active in at least one assay; those are over-represented in the sample as a whole. The source made the active and inactive calls. Rule as the data show it: active = growth inhibition above about 70%; inactive = the rest.

Key:
[1] = NCI Yeast Anticancer Drug Screen. Data for the rad52 strain (AID 147);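 also: 0% = growth of vehicle-treated control cultures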; settings: S. cerevisiae rad52 mutant growth inhibition, stronger effect = higher value
How it was run: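 Growth of repair-deficient yeast cells was compared between compound-treated and vehicle-treated cultures to give percent inhibition.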

[2] = NCI Yeast Anticancer Drug Screen. Data for the wt1 strain (AID 149);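 also: 0% = growth of vehicle-treated wt1 cultures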; settings: S. cerevisiae wt1 strain (SPY 50644) growth inhibition, stronger effect = higher value
How it was run: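 Each compound is tested on wt1 yeast and the loss of growth versus vehicle gives the inhibition value.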

[3] = NCI Yeast Anticancer Drug Screen. Data for the rad50EPP+ strain (AID 151);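 also: 0% = growth of vehicle-treated control cultures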; settings: S. cerevisiae rad50 mutant strain, stronger effect = higher value
How it was run: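 Measured: growth inhibition of rad50EPP+ yeast. Reference: vehicle-treated controls. Screen uses strains with defined genetic alterations in DNA damage repair or cell cycle control.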

[4] = NCI Yeast Anticancer Drug Screen. Data for the mgt1 strain (AID 153); settings: S. cerevisiae mgt1 mutant growth inhibition, stronger effect = higher value
How it was run: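 Compounds were applied to mgt1 mutant yeast, and growth was then compared against vehicle-treated control cultures to give percent inhibition.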

[5] = NCI Yeast Anticancer Drug Screen. Data for the rad50 strain (AID 155);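 also: 0% = growth of vehicle-only cultures of the same strain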; settings: S. cerevisiae rad50 strain growth inhibition, stronger effect = higher value
How it was run: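 Vehicle-treated cultures provide the reference for the growth inhibition reported for compound-exposed, repair-deficient yeast.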

[6] = NCI Yeast Anticancer Drug Screen. Data for the mec2-1 strain (AID 157); settings: S. cerevisiae mec2-1 strain, stronger effect = higher value
How it was run: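 Compounds were applied to mec2-1 yeast cells. Their growth was then compared with that of vehicle-treated cultures to give growth inhibition.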

[7] = NCI Yeast Anticancer Drug Screen. Data for the rad14 strain (AID 159);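 also: 0% = growth of vehicle-treated control cultures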; settings: S. cerevisiae rad14 strain growth inhibition, stronger effect = higher value
How it was run: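 Inhibition of growth is reported for a repair-deficient yeast mutant following compound treatment, calculated relative to cultures that received vehicle.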

[8] = NCI Yeast Anticancer Drug Screen. Data for the sgs1 mgt1 strain (AID 161);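 also: 0% = growth of cultures given vehicle only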; settings: S. cerevisiae sgs1 mgt1 strain, stronger effect = higher value
How it was run: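 Compounds are added to genetically altered yeast, and growth is compared with cultures given vehicle alone to give percent inhibition.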

[9] = NCI Yeast Anticancer Drug Screen. Data for the CLN2oe strain (AID 163);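 also: 0% = growth of vehicle-only control cultures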; settings: S. cerevisiae CLN2oe strain, stronger effect = higher value
How it was run: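 Cells of an engineered yeast line with disturbed cell-cycle regulation are treated with compound. Inhibition of growth is then calculated relative to the vehicle-treated reference.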

[10] = NCI Yeast Anticancer Drug Screen. Data for the cln2 rad14 strain (AID 165);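 also: 0% = growth equal to vehicle treated cultures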; settings: S. cerevisiae cln2 rad14 strain, stronger effect = higher value
How it was run: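 Strain: cln2 rad14 yeast, altered in cell cycle control and DNA damage repair. Read-out: growth inhibition vs vehicle.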

[11] = NCI Yeast Anticancer Drug Screen. Data for the bub3 strain (AID 167); settings: S. cerevisiae bub3 mutant strain, stronger effect = higher value
How it was run: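 Mutant yeast screening strain plus compound; vehicle-treated cultures serve as the 0% inhibition reference.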

[12] = NCI Yeast Anticancer Drug Screen. Data for the wt2 strain (AID 169); settings: S. cerevisiae wt2 strain growth inhibition, stronger effect = higher value
How it was run: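 Growth of compound-treated yeast is measured and expressed as inhibition relative to vehicle-only controls.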

[13] = NCI Yeast Anticancer Drug Screen. Data for the mlh1 strain (AID 171);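 also: 0% = growth of vehicle-treated control cultures of the same strain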; settings: S. cerevisiae mlh1 strain growth inhibition, stronger effect = higher value
How it was run: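 Test agents were incubated with yeast bearing a defined DNA damage repair or cell cycle control alteration; values are growth inhibition normalised to vehicle-treated cultures.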

[14] = NCI Yeast Anticancer Drug Screen. Data for the sgs1 strain (AID 173);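 also: 0% = growth of vehicle-only control cultures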; settings: S. cerevisiae sgs1 mutant, stronger effect = higher value
How it was run: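 Strain with an altered DNA repair or cell cycle pathway exposed to compound. Growth then measured. Value = inhibition versus vehicle control.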

[15] = NCI Yeast Anticancer Drug Screen. Data for the mlh1 rad18 strain (AID 175); settings: S. cerevisiae mlh1 rad18 strain growth inhibition, stronger effect = higher value
How it was run: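 A repair-deficient yeast strain is exposed to test compound, and growth is scored relative to vehicle-treated controls.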

[16] = NCI Yeast Anticancer Drug Screen. Data for the rad18 strain (AID 177); settings: S. cerevisiae rad18 mutant growth inhibition, stronger effect = higher value
How it was run: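 DNA-repair-defective yeast; compound treatment; growth inhibition scored against vehicle.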

[17] = at 5.0 µM (retest, dose inferred, filed as 0.5)
[18] = at 50.0 µM (retest, dose inferred, filed as 5.0)

Measured: growth inhibition

O=C1Oc2ccccc2C(=O)/C1=C/N1C(=O)N/C(=C\c2ccccc2Br)C1=O
active: [1]; at 100.0 µM 91% | [4]; at 100.0 µM 96% | [5]; at 50.0 µM 91.9% | [5]; at 100.0 µM 95% | [6]; at 100.0 µM 86% | [7]; at 100.0 µM 97% | [8]; at 50.0 µM 89.7% | [11]; at 50.0 µM 94.5% | [11]; at 100.0 µM 83% | [12]; at 100.0 µM 96% | [13]; at 100.0 µM 97% | [14]; at 100.0 µM 96% | [15]; at 50.0 µM 95.5% | [16]; at 100.0 µM 94%
inactive: [1]; at 1.2 µM 1% | [1]; at 3.7 µM 4% | [1]; at 11.0 µM 13% | [1]; at 33.0 µM 43% | [2]; at 1.2 µM 4% | [2]; at 3.7 µM 7% | [2]; at 11.0 µM 8% | [2]; at 33.0 µM 18% | [2]; at 100.0 µM 55% | [3]; at 1.2 µM -2% | [3]; at 3.7 µM 1% | [3]; at 11.0 µM 6% | [3]; at 33.0 µM 21% | [3]; at 100.0 µM 57% | [4]; at 1.2 µM 0% | [4]; at 3.7 µM 1% | [4]; at 11.0 µM 7% | [4]; at 33.0 µM 25% | [5]; at 1.2 µM -2% | [5]; at 3.7 µM -11% | [5]; [17] -6% | [5]; at 11.0 µM -3% | [5]; at 33.0 µM 40% | [5]; [18] 54% | [6]; at 1.2 µM 1% | [6]; at 3.7 µM 1% | [6]; [17] -15% | [6]; at 11.0 µM 7% | [6]; at 33.0 µM 27% | [6]; [18] 5% | [6]; at 50.0 µM 56.1% | [7]; at 1.2 µM 1% | [7]; at 3.7 µM 2% | [7]; at 11.0 µM 13% | [7]; at 33.0 µM 59% | [8]; [17] -3% | [8]; [18] 17% | [9]; at 1.2 µM -3% | [9]; at 3.7 µM 4% | [9]; at 11.0 µM 14% | [9]; at 33.0 µM 33% | [9]; at 100.0 µM 56% | [10]; [17] 15% | [10]; [18] 13% | [10]; at 50.0 µM 39.5% | [11]; at 1.2 µM 0% | [11]; at 3.7 µM -1% | [11]; [17] 7% | [11]; at 11.0 µM 6% | [11]; at 33.0 µM 29% | [11]; [18] 33% | [12]; at 1.2 µM 1% | [12]; at 3.7 µM 2% | [12]; at 11.0 µM 6% | [12]; at 33.0 µM 33% | [13]; at 1.2 µM 0% | [13]; at 3.7 µM 5% | [13]; at 11.0 µM 12% | [13]; at 33.0 µM 43% | [14]; at 1.2 µM 2% | [14]; at 3.7 µM 5% | [14]; at 11.0 µM 14% | [14]; at 33.0 µM 54% | [15]; [17] 4% | [15]; [18] 52% | [16]; at 1.2 µM -1% | [16]; at 3.7 µM 1% | [16]; at 11.0 µM 6% | [16]; at 33.0 µM 51%

COc1ccc(C2CC(C)(N3CCCC3)Oc3cc4c(cc32)OCO4)cc1 (stereo unspecified)
active: [1]; at 100.0 µM 94% | [4]; at 100.0 µM 85% | [5]; at 100.0 µM 92% | [11]; [18] 74% | [11]; at 100.0 µM 87% | [12]; at 100.0 µM 92% | [13]; at 100.0 µM 83% | [14]; at 100.0 µM 83% | [15]; [18] 75% | [15]; at 50.0 µM 76.7% | [16]; at 100.0 µM 77%
inactive: [1]; at 1.2 µM 4% | [1]; at 3.7 µM 5% | [1]; at 11.0 µM 4% | [1]; at 33.0 µM 32% | [2]; at 1.2 µM -3% | [2]; at 3.7 µM -3% | [2]; at 11.0 µM -5% | [2]; at 33.0 µM -9% | [2]; at 100.0 µM 11% | [3]; at 1.2 µM 4% | [3]; at 3.7 µM 4% | [3]; at 11.0 µM 3% | [3]; at 33.0 µM 9% | [3]; at 100.0 µM -3% | [4]; at 1.2 µM -1% | [4]; at 3.7 µM -1% | [4]; at 11.0 µM -3% | [4]; at 33.0 µM -5% | [5]; at 1.2 µM 5% | [5]; at 3.7 µM 1% | [5]; [17] -7% | [5]; at 11.0 µM 0% | [5]; at 33.0 µM 37% | [5]; [18] 25% | [5]; at 50.0 µM 64.5% | [6]; at 1.2 µM -1% | [6]; at 3.7 µM -1% | [6]; [17] 11% | [6]; at 11.0 µM -4% | [6]; at 33.0 µM 1% | [6]; [18] 9% | [6]; at 50.0 µM 9.8% | [6]; at 100.0 µM 36% | [7]; at 1.2 µM 0% | [7]; at 3.7 µM 0% | [7]; at 11.0 µM -1% | [7]; at 33.0 µM 9% | [7]; at 100.0 µM 67% | [8]; [17] -6% | [8]; [18] 47% | [8]; at 50.0 µM 61.5% | [9]; at 1.2 µM 2% | [9]; at 3.7 µM -1% | [9]; at 11.0 µM -6% | [9]; at 33.0 µM 6% | [9]; at 100.0 µM 68% | [10]; [17] 8% | [10]; [18] 34% | [10]; at 50.0 µM 19.4% | [11]; at 1.2 µM 1% | [11]; at 3.7 µM 5% | [11]; [17] 22% | [11]; at 11.0 µM -21% | [11]; at 33.0 µM 22% | [11]; at 50.0 µM 41.4% | [12]; at 1.2 µM -7% | [12]; at 3.7 µM -1% | [12]; at 11.0 µM -13% | [12]; at 33.0 µM 6% | [13]; at 1.2 µM 3% | [13]; at 3.7 µM -1% | [13]; at 11.0 µM -4% | [13]; at 33.0 µM 13% | [14]; at 1.2 µM -4% | [14]; at 3.7 µM 9% | [14]; at 11.0 µM -18% | [14]; at 33.0 µM 17% | [15]; [17] 2% | [16]; at 1.2 µM 5% | [16]; at 3.7 µM 7% | [16]; at 11.0 µM 12% | [16]; at 33.0 µM 35%
